Test results reported in PubChem BioAssay AID1259313 (Sanford-Burnham Center for Chemical Genomics, 2017).
In all, about 340,000 compounds went through this assay and about 8,500 (2.5%) were called active. The sample as a whole holds a higher share of actives than the screen did. Unmarked numbers belong to inactive results.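 The calls were made as follows: active = melting temperature shift of at least 10% of the positive control shift, at one fixed dose; inactive = the rest.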

Each compound was assayed on Glutamate receptor ionotropic, NMDA 3A (GRIN3A) ligand-binding domain (assay: binders of NR3A ligand-binding domain, primary screen, biophysical, differential scanning fluorimetry, uHTS (AID 1259313)). Conditions: NR3A LBD differential scanning fluorimetry, at 25 µM, active compounds read high, 0% = protein alone, 100% = glycine-bound protein.
Cc1ccc2cccc(OCCCOc3ccccc3CO)c2n1 gave a Tm shift relative to glycine control of -1.42%. Compound CCOC(=O)c1cccc(NC(=O)C2CCCN(S(=O)(=O)c3cnc[nH]3)C2)c1 (stereo unspecified) has a Tm shift relative to glycine control of -1.2%. Cc1nc(C)c(-c2nnc(-c3cccc(S(=O)(=O)N(C)C)c3)o2)cc1C(=O)NN gave a Tm shift relative to glycine control of 4.67%. With COc1cc2ccccc2cc1C(=O)Nc1ccccc1C the Tm shift relative to glycine control was 3.64%. For Cc1nc(NC(=O)c2ccc3c(c2)OCCO3)ccc1Br, the Tm shift relative to glycine control was 11.1% (active). With CCOc1cccc(SCc2noc(C(=O)NC(C)C)c2C(=O)O)c1 the Tm shift relative to glycine control was -0.97%. COc1cc(OC)c(C(=O)NNC(=O)c2ccccc2-n2cccc2)cc1OC was tested, and the Tm shift relative to glycine control was -0.41%. For NCCN1CCN2C(=O)CN(C(=O)c3ccccc3)CC12 (stereo unspecified), the Tm shift relative to glycine control was -1.42%. For CC(=O)NS(=O)(=O)c1ccc(NC(=O)/C=C/c2ccccc2Cl)cc1, the Tm shift relative to glycine control was -4.31%. In the case of COC(=O)c1ccc(COc2cc([N+](=O)[O-])cc3cccnc23)cc1, the Tm shift relative to glycine control was -1.16%. O=C(NCCC1CCCCN1S(=O)(=O)c1cccs1)C(=O)Nc1ccc(F)cc1F (stereo unspecified) gave a Tm shift relative to glycine control of 1.11%. With O=C(c1ccncc1)N1CCN(S(=O)(=O)c2cccc([N+](=O)[O-])c2)CC1 the Tm shift relative to glycine control was 2.5%. Work on COc1c(C)c2c(c(O)c1C/C=C(\C)CCC(=O)O)C(=O)OC2 yielded a Tm shift relative to glycine control of 0.8%. O=C1CC(c2c(F)cccc2Cl)C(n2cncn2)C(O)=C1C1NCCc2ccccc21 (stereo unspecified) was tested, and the Tm shift relative to glycine control was -0.39%. In the case of COc1ccc(CC(=O)N/N=C/c2cc([N+](=O)[O-])cc(Br)c2O)cc1, the Tm shift relative to glycine control was 7.97%. In the case of O=[N+]([O-])c1ccc(N=NNc2ccc([N+](=O)[O-])cc2)cc1, the Tm shift relative to glycine control was 4.69%. With CC(C)OC(=O)c1ccc(COc2ccc3ccc(=O)oc3c2)o1 the Tm shift relative to glycine control was 1.19%. In the case of CN(C)CCCn1c(=O)n(Cc2ccccc2)c(=O)c2c3c(sc21)CCCCC3, the Tm shift relative to glycine control was -3.1%. With CCOC(=O)N1CCN(S(=O)(=O)c2ccc(C(=O)Nc3ccc(F)cc3F)cc2)CC1 the Tm shift relative to glycine control was -2.71%. In the case of Cc1c(NS(=O)(=O)c2cccc(C(=O)Nc3ccc(SC(F)F)cc3)c2)c(=O)n(-c2ccccc2)n1C, the Tm shift relative to glycine control was -4.82%. Compound Cc1sc2ncnc(N3CCC(C(=O)Nc4nc5ccc(Cl)cc5s4)CC3)c2c1C has a Tm shift relative to glycine control of 7.43%. For COC(=O)COc1ccc2c(=O)c(Oc3ccccc3Br)coc2c1, the Tm shift relative to glycine control was 17.5% (active). For Cc1cc(Nc2ccc(Br)cc2)nc2ccccc12, the Tm shift relative to glycine control was 45.6% (active). In the case of COc1ccc(N(CC(=O)Nc2ccc(C)cc2C)S(=O)(=O)c2ccccc2[N+](=O)[O-])c(OC)c1, the Tm shift relative to glycine control was -2.12%. O=C(CNC(=O)Cc1ccccc1)N=Nc1c(O)[nH]c2ccc(Br)cc12 gave a Tm shift relative to glycine control of -9.04%. With CC(C)CN1CCNC(=O)C1CC(=O)N(C)CC1CCOCC1 (stereo unspecified) the Tm shift relative to glycine control was 0.85%. With Cc1ccc(S(=O)(=O)N2CCN(CC(=O)N/N=C/c3cc([N+](=O)[O-])ccc3Cl)CC2)cc1 the Tm shift relative to glycine control was 19.9% (active). NS(=O)(=O)c1ccc(NC(=O)COC(=O)CCc2c[nH]c3ccccc23)cc1 was tested, and the Tm shift relative to glycine control was -3.19%. COc1ccc(C(=O)Nc2cccc(S(C)(=O)=O)c2)cc1 gave a Tm shift relative to glycine control of 4.52%. CCCCCNC(=O)c1cccnc1SCC(=O)Nc1ccccc1OC gave a Tm shift relative to glycine control of 8.62%. With COc1cc(C(=O)Nn2c(CC(C)C)nc3ccccc3c2=O)cc(OC)c1OC the Tm shift relative to glycine control was -0.54%. Work on CCOc1ccc(-n2c(SCC(=O)NC3CCS(=O)(=O)C3)nnc2-c2cccnc2)cc1 (stereo unspecified) yielded a Tm shift relative to glycine control of -1.01%. In the case of O=C(NCCc1c[nH]c2ccccc12)c1cccc(Br)c1, the Tm shift relative to glycine control was 31.4% (active). CC(C)c1cc(NCc2ccccn2)n2c(nc3ccccc32)c1C#N showed a Tm shift relative to glycine control of 1.69%. Work on Cc1ccc(Cl)c(OCC(=O)NN2CCN(C)CC2)c1 yielded a Tm shift relative to glycine control of -1.17%. For O=C(N/N=C/c1c[nH]c2ccccc12)c1ccccc1O, the Tm shift relative to glycine control was 37% (active). Compound CN(NS(=O)(=O)c1cccs1)c1ncc(C(F)(F)F)cc1Cl has a Tm shift relative to glycine control of -0.95%. For N#CCc1c[nH]c2ccc([N+](=O)[O-])cc12, the Tm shift relative to glycine control was 14% (active). In the case of COCCN(CCOC)S(=O)(=O)c1ccc(/C(O)=C(\C#N)c2nc3ccccc3[nH]2)cc1, the Tm shift relative to glycine control was 0.08%. Work on COc1cc(OC)cc(C(=O)Nc2ncc3c(n2)CC(C)(C)CC3=O)c1 yielded a Tm shift relative to glycine control of -0.38%. O=C(c1cc(-c2cccc(O)c2)on1)N1CCc2ccccc2C1 was tested, and the Tm shift relative to glycine control was -13.5%. With Cn1c(=O)c2ccccc2n(CC(=O)Nc2ccc3c(c2)OCCO3)c1=O the Tm shift relative to glycine control was -1.03%. COCCN(CCOC)S(=O)(=O)NC[C@H]1O[C@@H](n2cnc3c(N)ncnc32)[C@H](O)[C@@H]1O gave a Tm shift relative to glycine control of -2.01%. In the case of CC1CCCCN1S(=O)(=O)c1ccc(S(=O)(=O)N(CC(=O)Nc2ccccc2)Cc2cccs2)cc1 (stereo unspecified), the Tm shift relative to glycine control was -4.57%. For Oc1cccc2ccc(/C=C/c3ccc(Br)s3)nc12, the Tm shift relative to glycine control was 27.9% (active). For O=C(NN=Cc1ccccc1O)NN=Cc1ccccc1O, the Tm shift relative to glycine control was 29.9% (active). With COc1ccc(C(=O)NCc2nnc(SCC(=O)NC3=NCCS3)n2C)cc1 the Tm shift relative to glycine control was -1.86%. CC1CCCCC1NC(=O)C1CCCN1S(=O)(=O)c1cccc2nsnc12 (stereo unspecified) showed a Tm shift relative to glycine control of -1.29%. For CC(C)=CCN1CCN(Cc2ccc(Oc3ncccn3)cc2)CC1CCO (stereo unspecified), the Tm shift relative to glycine control was 0.09%. Compound Cc1ccc(C)c(NC(=O)c2ccc(OC(=O)c3ccco3)cc2)c1 has a Tm shift relative to glycine control of -0.45%. N#Cc1cccc(CSc2nnc(CCCO)n2-c2ccccc2)c1 gave a Tm shift relative to glycine control of -2.26%. O=C(CCCCCn1c(=S)[nH]c2cc3c(cc2c1=O)OCO3)N1CCN(c2ccc(F)cc2)CC1 was tested, and the Tm shift relative to glycine control was 11.6% (active). O=C(CC1(O)C(=O)N(CN2CCOCC2)c2ccccc21)c1ccccc1 (stereo unspecified) was tested, and the Tm shift relative to glycine control was 27.8% (active). For Cc1ccc(C)c(NC(=S)NNC(=S)Nc2ccc(C(C)C)cc2)c1, the Tm shift relative to glycine control was 12.8% (active). For O=C(COC(=O)C1CCN(S(=O)(=O)c2ccc3c(c2)OCCO3)CC1)Nc1ccccc1OC(F)F, the Tm shift relative to glycine control was 10.1% (active). COc1ccc(-c2nn(-c3ccccc3)cc2C(=O)Nc2nccs2)cc1OC was tested, and the Tm shift relative to glycine control was -1.92%. Compound Cc1ccc2[nH]cc(CCCN3C(=O)c4ccccc4C3=O)c2c1 has a Tm shift relative to glycine control of -9.79%. COc1ccc(CCNC(=O)COC(=O)c2cc(=O)c3ccccc3o2)cc1 was tested, and the Tm shift relative to glycine control was -0.35%. CCOc1ccc(C(CCc2ccccc2)NC(=O)c2ccc(OC)c(OC)c2)cc1OCC (stereo unspecified) was tested, and the Tm shift relative to glycine control was -0.18%. Cc1csc2nc(O)c(C(=O)NCCN3CCOCC3)c(=O)n12 showed a Tm shift relative to glycine control of 1.24%. For CC(=O)Nc1ccc(C(=O)CSc2nc3ccc(C)cc3[nH]2)cc1, the Tm shift relative to glycine control was -17.4%.
